# Data reported in PubChem BioAssay (NCI).
# About 79,000 compounds went through this panel and 15% of them were active in at least one assay; those are over-represented in the sample as a whole. Values without a mark were called inactive. Active and inactive are the calls of the source. Cut-off read from the data, not from the text of the source: active = growth inhibition above about 70%; inactive = the rest.
# Key:
# [1] = NCI Yeast Anticancer Drug Screen. Data for the rad50 strain (AID 155);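 note: 0% = growth of vehicle-only cultures of the same strain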; settings: S. cerevisiae rad50 strain growth inhibition, active compounds read high; at 50.0 µM unless noted
# Procedure, shortened: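 Growth of the mutant yeast was measured after compound exposure and referenced to vehicle-treated cultures.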
# [2] = NCI Yeast Anticancer Drug Screen. Data for the mec2-1 strain (AID 157); settings: S. cerevisiae mec2-1 strain, active compounds read high; at 50.0 µM unless noted
# Procedure, shortened: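 Cells of the genetically defined mec2-1 yeast strain are incubated with test compound. Inhibition of growth is calculated against vehicle-treated controls.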
# [3] = NCI Yeast Anticancer Drug Screen. Data for the sgs1 mgt1 strain (AID 161);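 note: 0% = growth of cultures given vehicle only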; settings: S. cerevisiae sgs1 mgt1 strain, active compounds read high; at 50.0 µM unless noted
# Procedure, shortened: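 Mutant yeast exposed to compound; growth scored against vehicle-only wells.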
# [4] = NCI Yeast Anticancer Drug Screen. Data for the cln2 rad14 strain (AID 165);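 note: 0% = growth equal to vehicle treated cultures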; settings: S. cerevisiae cln2 rad14 strain, active compounds read high; at 50.0 µM unless noted
# Procedure, shortened: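 The screen exposed genetically defined yeast (cln2 rad14) to test compounds and scored growth inhibition relative to vehicle-treated controls.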
# [5] = NCI Yeast Anticancer Drug Screen. Data for the bub3 strain (AID 167); settings: S. cerevisiae bub3 mutant strain, active compounds read high; at 50.0 µM unless noted
# Procedure, shortened: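 Whole-cell yeast assay. The mutant strain was incubated with compounds, and growth inhibition was determined by comparison with vehicle-treated cells.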
# [6] = NCI Yeast Anticancer Drug Screen. Data for the mlh1 rad18 strain (AID 175); settings: S. cerevisiae mlh1 rad18 strain growth inhibition, active compounds read high; at 50.0 µM unless noted
# Procedure, shortened: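 Compound-treated yeast growth, normalised to vehicle controls. Strain bears defined DNA repair mutations.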
Structure (SMILES),growth inhibition [1],growth inhibition [2],growth inhibition [3],growth inhibition [4],growth inhibition [5],growth inhibition [6]
O=C(CC1=Nc2nnc(-c3nnc4n3C(=O)C(CC(=O)c3cccnc3)=N4)n2C1=O)c1cccnc1,-5%,-8.55%,-1.35%,-19.2%,-6.35%,-12.7%
COC1OC(CO)C(O)C1OS(C)(=O)=O (centres undefined),-11.7%,-4.25%,-10.3%,-1.2%,-4.45%,-8.3%
NCCCC(=S)S,-4.35%,12.6%,-0.75%,12.8%,13.8%,13.4%
COc1ccc(/C(CC2OC(=O)c3ccccc32)=N\NC(=O)C[N+](C)(C)C)cc1 (centres undefined),6.1%,-10.8%,0.4%,7.55%,12.1%,8.5%
CC(C)NC(=O)c1ccc(Cl)cc1Cl,26.9%,27.9%,15.6%,10.9%,3.7%,12%
C(=N\N1CN(/N=C/c2ccccc2)C(c2ccccc2)C1c1ccccc1)/c1ccccc1 (centres undefined),-6.2%,-3.15%,4.5%,7.35%,-1.65%,7.05%
O=C1C=CC(=Nc2ccc3c(c2)-c2ccccc2C3)O1,3.2%,21%,5.05%,-9.9%,1.35%,12.1%
COc1cc(/C=N/NC(=O)c2ccccc2OC)ccc1O,41.4%,17.4%,22.9%,20.8%,27.9%,17.2%
Cc1cc(N(CCC#N)CCC#N)ccc1/C=C1/CN(N2C(=O)/C(=C/c3ccc(N(CCC#N)CCC#N)cc3C)N=C2c2ccccc2)C(c2ccccc2)=N1,-2.7%,-25.4%,-22.6%,5.6%,-28.8%,-11.1%
CC(C)(C)OC(=O)c1ccccc1C(=O)c1ccccc1,-0.4%,-1.2%,-4.8%,14.3%,9.05%,-10.8%
COc1ccc(C2CC(=O)N(c3ncccn3)C(=O)C2)cc1,14.5%,8.4%,10%,-13.7%,-12.3%,5.25%
CCOC(=O)Cc1nc2ccccc2[nH]1,4.4%,-7.85%,-13.2%,-103%,-12.2%,-3.2%
N#CCCC1(CCC#N)CCCC(CCC#N)(CCC#N)C1=O,2%,7.6%,2.15%,-51.5%,16.8%,11.2%
FC(F)(F)COP1(OCC(F)(F)F)=NP(OCC(F)(F)F)(OCC(F)(F)F)=NP(OCC(F)(F)F)(OCC(F)(F)F)=N1,-1.2%,14.3%,-5.15%,-4.55%,-3.45%,6.8%
CNS(=O)(=O)c1ccc(C)c(C)c1,-0.5%,-13.9%,4.4%,-10.7%,23.1%,12.7%
CC(C)=CC(=O)CC1(C)CCC(c2ccoc2)O1 (centres undefined),-18.8%,-32.9%,-11.6%,14%,6.35%,-16%
CN(C)c1ccc(C(c2ccc(C(c3ccc(N(C)C)cc3)c3ccc(N(C)C)cc3)cc2)c2ccc(N(C)C)cc2)cc1,-6.55%,4.8%,-22.1%,-0.8%,-10.8%,14.6%
CCCCCCCC1C(=O)OC2CC3C(C)=CC(=O)C(O)C3(C)C3C4(O)OCC23C1C(C)C4O (centres undefined),91.5% (active),92.3% (active),91% (active),91.4% (active),90.2% (active),92.1% (active)
Cc1ccc(C(=O)C[n+]2ccc3ccccc3c2)c(O)c1,-17.1%,-17.9%,-20.2%,-51.9%,-14.3%,1.25%
Cc1ccc(S(=O)(=O)ONNc2nccc3ccccc23)cc1,16.9%,7.05%,1.55%,-16.8%,1.15%,19.4%

Structure (SMILES),growth inhibition [1],growth inhibition [2],growth inhibition [3],growth inhibition [4],growth inhibition [5],growth inhibition [6]
CCOC(=O)Cc1nc2nn(Cc3ccccc3)cc2c(=O)[nH]1,-48.8%,-63.9%,-7%,0.65%,-10.9%,-19.8%
C(#Cc1ccccc1)COc1ccccc1,9.9%,11.9%,-15.1%,1.5%,17.1%,-5.25%
O=[N+]([O-])c1cnccc1/C=C\c1ccccc1,4.5%,3.15%,-2.1%,-35.9%,-5.7%,12%
COc1ccc(-n2c(N)c(C#N)[nH]c2=O)cc1,-8.7%,-36.1%,-14%,-11.8%,6.05%,-21.3%
O=C1c2ccccc2CC(c2ccccc2)N1c1ccccc1 (centres undefined),51.1%,0.4%,31.4%,-22.4%,3.55%,32.1%
CCC[CH2][Sn]1([CH2]CCC)[O]C2C(CO)OC(n3c(Br)c(C#N)c4c(N)ncnc43)C2[O]1 (centres undefined),98.4% (active),98.5% (active),98.7% (active),98.7% (active),97.7% (active),98% (active)
CN(C)c1ccc(/C=C(\C#N)C(=O)O)cc1,33.8%,-12.9%,2.8%,11.7%,30.8%,38.2%
COC1=C2CC(C)CC(OC)C(O)C(C)/C=C(\C)C(OC(N)=O)C(OC)/C=C\C=C(/C)C(=O)NC(=C(/C=N/N(C)C)C1=O)C2=O (centres undefined),-11.3%,-63.5%,-35%,3.5%,-16.9%,-25.8%
O=C(Nc1cccc(I)c1)OCCCl,79.8% (active),7.5%,87.2% (active),0.4%,-7.55%,57.2%
CC1(C)C2CCC3(C2)CS(=O)(=O)N2OC231 (centres undefined),6.55%,-35.9%,-31.1%,-20.1%,-26.9%,-9.7%
O=C1CN(c2cccc(C(F)(F)F)c2)C(=O)CN1/N=C/c1cccnc1,-28.4%,-5.2%,10.8%,-4.35%,27.9%,-8.45%
NC(=S)c1ccc2ccccc2c1,9.95%,13.9%,15.1%,6.15%,15.2%,9.2%
CCCCCCCCCCCCCC(=O)OCCC(C)C,-5.85%,0.25%,7.25%,-18.9%,3.4%,-7.3%
O=C(O)/C=C/c1cc(Br)sc1Br,-2.05%,7.35%,5%,-11.3%,-0.95%,19.5%
CC(=O)Nc1ccc(C2NCc3cnc(C)nc3N2)cc1 (centres undefined),0.35%,-0.75%,0.15%,-6.95%,10.2%,0.95%
NC(=O)Nc1ccc(/C=C\c2ccnc3ccccc23)cc1,-19.7%,2.5%,4.95%,-31.9%,-15.9%,-9.45%
CC(=O)[CH-]C(=O)c1ccccc1.CC(=O)[CH-]C(=O)c1ccccc1.CC1(C)OCC(C2OC3OC(C)(C)OC3C2[O-])O1.CC[O-].[Ti+4] (centres undefined),41.4%,24.1%,35.5%,23%,31.2%,33.4%
CCOC(=O)CSc1nc(-c2ccccc2)c(C#N)c(=O)[nH]1,3.05%,1.2%,-5.4%,13.2%,2.6%,-61%
CC(=O)c1ccc(NC(=O)C(=O)C(C(=O)c2ccc(Cl)c(Cl)c2)C2OC(=O)c3ccccc32)cc1 (centres undefined),44.6%,38.8%,13.7%,54.1%,60.3%,49.3%
